Test results: PubChem BioAssay AID651687 (Broad Institute, 2012)
Several values for one entry are separate records, joined by “and”; a condition that tells them apart may be missing. Equal values may be shown once. The campaign covered roughly 350,000 compounds. About 600 (0.17%) were called active.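 How the source made its calls: active means every replicate shows inhibition of at least 40%; inconclusive means mean inhibition at least 40% but some replicate below; inactive means the rest.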 What follows is part of a selection rich in actives, with near analogues and random picks from the rest. A structure can be active in one record and inactive in another.

Experiment: compounds lowering acetylated PGC1a in cells – cell-based, U2OS, AlphaScreen, inhibitor mode, primary screen (AID 651687);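 further: 0% = neutral control wells and 100% = positive control wells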
Details: U2OS PGC1a acetylation, AlphaScreen anti-acetyl-lysine; at 15.6 µM; stronger effect = higher value; with virally co-expressed GCN5 acetyltransferase

For `C[C@H]1CN([C@@H](C)CO)C(=O)c2cc(-c3ccc(C#N)cc3)cnc2O[C@@H]1CN(C)Cc1ccncc1`, which inhibition is on record?
The inhibition was -4.55% (inactive).

With `CC(=O)N(C)C[C@@H]1Oc2ncc(C#CCc3ccccc3)cc2C(=O)N([C@H](C)CO)C[C@H]1C` as the compound, how does the inhibition read?
The inhibition was 2.72% (inactive).

Which inhibition does the source give for `CC(C)NC(=O)Nc1ccc2c(c1)C(=O)N([C@@H](C)CO)C[C@@H](C)[C@H](CN(C)S(=O)(=O)c1ccccc1)OCCCC[C@@H](C)O2` here?
The inhibition was 124% (active).

Which inhibition does the source give for `C[C@@H]1CCCCO[C@H](CN(C)C(=O)c2ccccc2)[C@@H](C)CN([C@H](C)CO)C(=O)c2cc(NC(=O)c3ccccc3)ccc2O1` here?
Its inhibition is 5.89% (inactive).

With `CCOC(=O)c1ccc2[nH]c3c(c2c1)CCCC3NC=O` (configuration not stated) as the compound, how does the inhibition read?
The inhibition was 5% (inactive).

For `COc1ccc(NC(=O)Nc2ccc3c(c2)C(=O)N([C@@H](C)CO)C[C@H](C)[C@@H](CN(C)S(=O)(=O)c2ccc(Cl)cc2)O3)cc1`, which inhibition is on record?
The inhibition was -2.11% (inactive).

Which inhibition does the source give for `COc1ccc(-c2cnc3c(c2)C(=O)N([C@@H](C)CO)C[C@H](C)[C@@H](CN(C)C(=O)C2CC2)O3)cc1` here?
Its inhibition is -1.45% (inactive).

For `Cc1nc(=O)c(-c2ccccc2)c(C)n1-c1ccc(Br)cc1`, which inhibition is on record?
Its inhibition is -2.67% (inactive).

Which inhibition does the source give for `O=C(CC1CC1)N1CC[C@@H]2[C@@H](CO)Nc3ccc(-c4ccccc4)cc3[C@@H]21` here?
The inhibition was -14.4% (inactive).

With `C[C@H](CO)N1C[C@H](C)[C@H](CN(C)S(=O)(=O)c2cn(C)cn2)Oc2c(NC(=O)c3ccncc3)cccc2C1=O` as the compound, how does the inhibition read?
The inhibition was -3.09% (inactive).

Which inhibition does the source give for `Cc1ccc(S(=O)(=O)NC[C@H]2CC[C@@H]3[C@@H](CN3Cc3ccccc3C(=O)O)O2)cc1` here?
Its inhibition is -6.11% (inactive).

With `COCCCNC(=O)[C@@]1(Cc2ccccc2)COC(c2ccc(OCCCO)cc2)=N1` as the compound, how does the inhibition read?
The inhibition was 4.46% (inactive).

Which inhibition does the source give for `Cc1ccc(C(=O)N2CCN(S(=O)(=O)N3CCOCC3)CC2)cc1` here?
The inhibition was -14.3% (inactive).

For `COc1ccc(C(N)c2csc(NC(=O)Nc3cccc(C(F)(F)F)c3)n2)cc1` (configuration not stated), which inhibition is on record?
Its inhibition is -29.2% (inactive).

With `C[C@@H]1CN([C@@H](C)CO)C(=O)c2cc(NC(=O)CCCCCC(=O)Nc3ccccc3N)ccc2O[C@@H](C)CCCCO[C@@H]1CN(C)CC1CCCCC1` as the compound, how does the inhibition read?
The inhibition was 3.98% (inactive).

Which inhibition does the source give for `C[C@@H]1CN([C@H](C)CO)C(=O)c2cc(NC(=O)C3CCCCC3)ccc2O[C@@H](C)CCCCO[C@H]1CN(C)S(C)(=O)=O` here?
The inhibition was 6.77% (inactive).

For `N#Cc1ccc(-c2ccc(C3[C@@H]4CN(S(=O)(=O)c5ccccc5F)C[C@H]3N4)cc2)cc1` (some centres not stated), which inhibition is on record?
Its inhibition is -0.54% (inactive) and -4.45% (inactive).

Which inhibition does the source give for `CCCNC(=O)C[C@H]1CC[C@@H]2[C@H](COC[C@H](O)CN2S(=O)(=O)c2ccccc2F)O1` here?
Its inhibition is -0.728% (inactive).

Which inhibition does the source give for `CN(C)C(=O)c1ccc(-c2ccc(C3[C@@H]4CN(C(=O)Nc5ccccc5)C[C@H]3N4)cc2)cc1` (some centres not stated) here?
Its inhibition is -6.33% (inactive).

For `CO[C@H]1CN(C)C(=O)c2ccc(NC(=O)c3nc4ccccc4s3)cc2OC[C@@H](C)N(Cc2cncnc2)C[C@H]1C`, which inhibition is on record?
Its inhibition is 10.9% (inactive).

With `Cn1cnc(S(=O)(=O)N2CC[C@@H]3[C@H]2c2cc(C#Cc4cccc(F)c4)ccc2N[C@@H]3CO)c1` as the compound, how does the inhibition read?
Its inhibition is -5.83% (inactive).

Which inhibition does the source give for `C[C@@H]1CN([C@@H](C)CO)C(=O)c2cc(NS(C)(=O)=O)ccc2O[C@H]1CN(C)C(=O)Nc1ccc(F)cc1` here?
Its inhibition is 0.678% (inactive).

For `COc1ccc(-c2ccc(CCC(=O)O)n2NC(=O)c2ccc(C(C)(C)C)cc2)cc1`, which inhibition is on record?
The inhibition was 43.5% (active).

For `Cc1noc(C)c1C(=O)N(C)C[C@H]1OCc2ccccc2-c2c(n(C)c3ccccc23)C(=O)N([C@@H](C)CO)C[C@H]1C`, which inhibition is on record?
The inhibition was -20.6% (inactive).

For `O=C(C[C@H]1C=C[C@H](NC(=O)c2cnccn2)[C@@H](CO)O1)NCc1ccccc1F`, which inhibition is on record?
The inhibition was -5.81% (inactive).

With `O=C(N/N=C\c1cc2c(cc1Cl)OCO2)c1ccc(Br)s1` as the compound, how does the inhibition read?
Its inhibition is -10.7% (inactive).

Which inhibition does the source give for `O=C(Nn1cnnc1)c1ccc([N+](=O)[O-])cc1` here?
The inhibition was -2.58% (inactive).

With `C[C@@H](O)C#Cc1ccc([C@H]2[C@H](CO)N3CCCCN(C(=O)c4ccc(F)cc4)C[C@@H]23)cc1` as the compound, how does the inhibition read?
The inhibition was -2.34% (inactive).

Which inhibition does the source give for `CN1/C(=C\C=C2\N=C(c3ccc(F)cc3)OC2=O)C(C)(C)c2ccccc21` here?
The inhibition was -0.203% (inactive).

With `C/C=C/c1ccccc1[C@@H]1[C@@H](C#N)N(C(=O)Cc2ccccn2)[C@H]1CO` as the compound, how does the inhibition read?
Its inhibition is -0.046% (inactive).

With `COc1ccc(-c2ccc(CCC(=O)O)n2-c2ccc(O)cc2)cc1` as the compound, how does the inhibition read?
Its inhibition is 1.05% (inactive).

Which inhibition does the source give for `N#Cc1ccc(-c2ccc(C3[C@@H]4CN(S(=O)(=O)c5ccc(F)cc5)C[C@H]3N4)cc2)cc1` (some centres not stated) here?
Its inhibition is -1.35% (inactive) and 58.1% (active).

For `N#C[C@H]1[C@H](c2ccc(-c3cccc(F)c3)cc2)[C@@H](CO)N1C(=O)NC1CCCC1`, which inhibition is on record?
Its inhibition is 4.29% (inactive).

With `C[C@H](CO)N1C[C@H](C)[C@@H](CN(C)S(=O)(=O)c2cccs2)OCc2ccccc2-c2ccccc2C1=O` as the compound, how does the inhibition read?
The inhibition was -0.156% (inactive).

With `CN1C(=O)c2cc(NC(=O)C3CCOCC3)ccc2OC[C@@H]2O[C@@H](CC(=O)NCC3CC3)CC[C@@H]21` as the compound, how does the inhibition read?
Its inhibition is 4.15% (inactive).

For `C[C@@H]1CN([C@H](C)CO)S(=O)(=O)c2ccc(-c3ccc(C(=O)N(C)C)cc3)cc2O[C@@H]1CN(C)C(=O)Nc1ccccc1F`, which inhibition is on record?
Its inhibition is -11.4% (inactive).

For `CNC[C@H]1Oc2ccc(NS(=O)(=O)c3ccc(F)cc3)cc2CC(=O)N([C@H](C)CO)C[C@H]1C`, which inhibition is on record?
Its inhibition is -12.8% (inactive).

Which inhibition does the source give for `O=C(C1CCCC1)N1CC(=O)N2[C@@H](CO)[C@H](c3ccc(C#CC4CCCC4)cc3)[C@@H]2C1` here?
The inhibition was -10.1% (inactive).

For `COCC(=O)Nc1ccc2c(c1)OC[C@@H](C)N(Cc1cocn1)C[C@@H](C)[C@@H](OC)CN(C)C2=O`, which inhibition is on record?
The inhibition was 11.7% (inactive).

For `CO[C@@H]1CN(C)C(=O)c2ccc(NC(=O)c3ccccc3F)cc2OC[C@@H](C)N(CC2CCOCC2)C[C@H]1C`, which inhibition is on record?
The inhibition was -3.01% (inactive).

With `Cc1nc2ccccc2n1CC(=O)N/N=C/c1cccs1` as the compound, how does the inhibition read?
The inhibition was 0.244% (inactive).

With `COc1ccc(S(=O)(=O)Nc2ccc3c(c2)C(=O)N([C@H](C)CO)C[C@H](C)[C@@H](CN(C)C)OCCCC[C@H](C)O3)cc1` as the compound, how does the inhibition read?
The inhibition was -0.646% (inactive) and 1.73% (inactive).

With `CN(C)C(=O)c1cccc(-c2ccc(C3[C@@H]4CN(S(=O)(=O)c5ccc(F)cc5)C[C@H]3N4)cc2)c1` (some centres not stated) as the compound, how does the inhibition read?
The inhibition was -5.35% (inactive) and -8.12% (inactive).

For `Cc1ccc(C(=O)C[n+]2cc(-c3ccccc3)n3c2CCCCC3)cc1`, which inhibition is on record?
The inhibition was 20.9% (inactive).

Which inhibition does the source give for `Cc1ccnc(NC(=O)c2ccc(Cl)c([N+](=O)[O-])c2)c1` here?
Its inhibition is 3% (inactive).

With `C[C@H](CO)N1C[C@H](C)[C@@H](CN(C)C(=O)Cc2ccccn2)Oc2cc(-c3cccc(C(=O)N(C)C)c3)ccc2S1(=O)=O` as the compound, how does the inhibition read?
The inhibition was 0.377% (inactive).

With `C[C@H](CO)N1C[C@H](C)[C@H](CN(C)C)Oc2ncc(/C=C/c3ccccc3)cc2C1=O` as the compound, how does the inhibition read?
The inhibition was -8.6% (inactive) and 4.49% (inactive).

For `O=[N+]([O-])c1c(NCCO)cc(Sc2nc3ccccc3s2)c2nonc12`, which inhibition is on record?
The inhibition was 45% (active).

For `CCS(=O)(=O)NCC[C@H]1CC[C@@H](NC(=O)Nc2cc(Cl)cc(Cl)c2)[C@@H](CO)O1`, which inhibition is on record?
Its inhibition is -5.94% (inactive).

With `CC[C@H]1CN2CCc3cc(OC)c(OC)cc3[C@@H]2C[C@@H]1C[C@H]1NCCc2cc(OC)c(OC)cc21` as the compound, how does the inhibition read?
Its inhibition is 83.7% (active).

Which inhibition does the source give for `CO[C@@H]1CN(C)C(=O)c2ccc(NC(=O)c3ccccn3)cc2OC[C@@H](C)N(C(=O)C2CCCCC2)C[C@H]1C` here?
Its inhibition is -2.25% (inactive).

Which inhibition does the source give for `O=C(C[C@@H]1CC[C@H](NC(=O)Nc2ccc3c(c2)OCO3)[C@H](CO)O1)NCc1ccccc1` here?
The inhibition was 2.06% (inactive).

With `CO[C@@H]1CN(C)C(=O)c2cc(NC(=O)Nc3cccc(Cl)c3)ccc2OC[C@@H](C)N(C)C[C@@H]1C` as the compound, how does the inhibition read?
The inhibition was 7.96% (inactive).

With `COc1ccc(S(=O)(=O)N(C)C[C@H]2OCCCC[C@@H](C)Oc3ccc(NS(=O)(=O)c4ccc(C)cc4)cc3C(=O)N([C@@H](C)CO)C[C@@H]2C)cc1` as the compound, how does the inhibition read?
The inhibition was 0.06% (inactive).

Which inhibition does the source give for `Cc1cc(C(=O)Nc2cccc3c2O[C@@H](CN(C)S(=O)(=O)c2ccc(F)cc2)[C@@H](C)CN([C@H](C)CO)C3=O)n(C)n1` here?
Its inhibition is 4.7% (inactive).

For `COCC(=O)N1CC(=O)N2[C@H](C1)[C@@H](c1ccc(C#Cc3cccc(OC)c3)cc1)[C@@H]2CO`, which inhibition is on record?
Its inhibition is -0.955% (inactive).

With `COc1ccc(C#Cc2ccc([C@H]3[C@@H](CO)N4CCCCN(S(=O)(=O)c5cn(C)cn5)C[C@H]34)cc2)cc1` as the compound, how does the inhibition read?
The inhibition was -2.67% (inactive).

For `CC1(C(=O)O)CCCN(C(=O)/C=C/c2ccccc2)C1` (configuration not stated), which inhibition is on record?
The inhibition was 7.82% (inactive).

Which inhibition does the source give for `O=C(C[C@@H]1CC[C@H](NC(=O)CN2CCOCC2)[C@@H](CO)O1)NCCc1ccccc1` here?
Its inhibition is -5.55% (inactive).

For `O=C(c1ccncc1)N1CC2(C1)[C@@H](c1ccccc1)[C@H](CO)N2C(=O)c1ccncc1`, which inhibition is on record?
The inhibition was 6.1% (inactive).

For `Cc1nc2ccccc2c(=O)n1NC(=O)c1ccc(Cl)c([N+](=O)[O-])c1`, which inhibition is on record?
The inhibition was 44.8% (active).

With `CCCN(C)C[C@@H]1OCCCC[C@@H](C)Oc2ccc(NC(=O)Nc3ccc(C(F)(F)F)cc3)cc2C(=O)N([C@H](C)CO)C[C@H]1C` as the compound, how does the inhibition read?
The inhibition was -1.97% (inactive).
